{"source": "the supplement of paper PMC7726561", "sequences": {"B1": {"name": "unnamed (peptide)", "chain": "ALLDGRLQV"}, "B2": {"name": "unnamed (peptide)", "chain": "FILPHISTA"}, "B3": {"name": "unnamed (peptide)", "chain": "LADETLLKV"}, "B4": {"name": "unnamed (peptide)", "chain": "GLDPNKPPEL"}, "B5": {"name": "unnamed (peptide)", "chain": "VLGRVNLV"}, "B6": {"name": "unnamed (peptide)", "chain": "HLDEAIHVL"}, "B7": {"name": "unnamed (peptide)", "chain": "VLLGEVNIRL"}, "B8": {"name": "unnamed (peptide)", "chain": "SLLNPPETLNL"}, "B9": {"name": "unnamed (peptide)", "chain": "TLLGNIHAV"}, "B10": {"name": "unnamed (peptide)", "chain": "GLLENIPRV"}, "B11": {"name": "unnamed (peptide)", "chain": "YLHDQNPDAAL"}, "B12": {"name": "unnamed (peptide)", "chain": "VLLKARLVPA"}, "B13": {"name": "unnamed (peptide)", "chain": "VTTDIQVKV"}, "B14": {"name": "unnamed (peptide)", "chain": "FLLLPGPSAA"}, "B15": {"name": "unnamed (peptide)", "chain": "HLFETISQA"}, "B16": {"name": "unnamed (peptide)", "chain": "GLDPQGDRSFL"}, "B17": {"name": "unnamed (peptide)", "chain": "FLPQGFPDSV"}, "B18": {"name": "unnamed (peptide)", "chain": "SIHDVTFQV"}, "B19": {"name": "unnamed (peptide)", "chain": "SMSADVPLV"}, "B20": {"name": "unnamed (peptide)", "chain": "ALLKIEGVYA"}, "B21": {"name": "unnamed (peptide)", "chain": "ILLDNDHYA"}, "B22": {"name": "unnamed (peptide)", "chain": "FLDPNNIPKA"}, "B23": {"name": "unnamed (peptide)", "chain": "YLSPDLSKV"}, "B24": {"name": "unnamed (peptide)", "chain": "LLDPNVKSIFV"}, "B25": {"name": "unnamed (peptide)", "chain": "FLDITNPKA"}, "B26": {"name": "unnamed (peptide)", "chain": "FLDITNPKAV"}, "B27": {"name": "unnamed (peptide)", "chain": "AMNDILAQV"}, "B28": {"name": "unnamed (peptide)", "chain": "KLDFANNVQL"}, "B29": {"name": "unnamed (peptide)", "chain": "ALLDQLHTL"}, "B30": {"name": "unnamed (peptide)", "chain": "FLSELTQQL"}, "B31": {"name": "unnamed (peptide)", "chain": "VLHELTFQA"}, "B32": {"name": "unnamed (peptide)", "chain": "FVADGIFKA"}, "B33": {"name": "unnamed (peptide)", "chain": "VLAPHLTRA"}, "B34": {"name": "unnamed (peptide)", "chain": "FLSDGTIISV"}, "B35": {"name": "unnamed (peptide)", "chain": "RLAEALPKQSV"}, "B36": {"name": "unnamed (peptide)", "chain": "GVIDGHIYAV"}, "B37": {"name": "unnamed (peptide)", "chain": "SLFPGKLEV"}, "B38": {"name": "unnamed (peptide)", "chain": "GLLQINDKIAL"}, "B39": {"name": "unnamed (peptide)", "chain": "RLQEEINEV"}, "B40": {"name": "unnamed (peptide)", "chain": "YQLEAEFVGV"}, "B41": {"name": "unnamed (peptide)", "chain": "SLLGGVLRV"}, "B42": {"name": "unnamed (peptide)", "chain": "TLSDLRVYL"}, "B43": {"name": "unnamed (peptide)", "chain": "ALFPERITV"}, "B44": {"name": "unnamed (peptide)", "chain": "YLDIKGLLDV"}, "B45": {"name": "unnamed (peptide)", "chain": "TLLDPNEKYLL"}, "B46": {"name": "unnamed (peptide)", "chain": "RLWNETVEL"}, "B47": {"name": "unnamed (peptide)", "chain": "SIAPRMMSV"}, "B48": {"name": "unnamed (peptide)", "chain": "FTQDSNYLL"}, "B49": {"name": "unnamed (peptide)", "chain": "HIADVSHFI"}, "B50": {"name": "unnamed (peptide)", "chain": "RIADGLPVAV"}, "B51": {"name": "unnamed (peptide)", "chain": "VLADQEVRL"}, "B52": {"name": "unnamed (peptide)", "chain": "GLNEEIARV"}, "B53": {"name": "unnamed (peptide)", "chain": "IQDDMQTLYV"}, "B54": {"name": "unnamed (peptide)", "chain": "ILANDGVLLAA"}, "B55": {"name": "unnamed (peptide)", "chain": "FLIPIYHQV"}, "B56": {"name": "unnamed (peptide)", "chain": "SLIRNLEQL"}}, "note": "Whole data set: some 1,100 sequences, median “thermal melting temperature (Tm) of peptide-HLA complex” near 58, cut for the lowest 2% near 42. The full list was thinned out, with the lowest values kept by preference.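 Also: lysates heated 10 min at 37–73 °C, complexes pulled down with pan-HLA I antibody, peptide signal by DIA-MS relative to 37 °C, Tm where half the complex is unfolded.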"}
{"target": "HLA-A*02:01", "experiment": "thermal melting temperature (Tm) of peptide-HLA complex; higher = more thermostable pHLA complex", "conditions": "C1R-A*02:01", "units": {"thermal melting temperature": "°C"}}
{"sequence": "B1", "thermal melting temperature": 60.7}
{"sequence": "B2", "thermal melting temperature": 55.7}
{"sequence": "B3", "thermal melting temperature": 55.2}
{"sequence": "B4", "thermal melting temperature": 61}
{"sequence": "B5", "thermal melting temperature": 45.9}
{"sequence": "B6", "thermal melting temperature": 51.9}
{"sequence": "B7", "thermal melting temperature": 55.2}
{"sequence": "B8", "thermal melting temperature": 54.9}
{"sequence": "B9", "thermal melting temperature": 59.5}
{"sequence": "B10", "thermal melting temperature": 64.8}
{"sequence": "B11", "thermal melting temperature": 59}
{"sequence": "B12", "thermal melting temperature": 59.7}
{"sequence": "B13", "thermal melting temperature": 47.3}
{"sequence": "B14", "thermal melting temperature": 47}
{"sequence": "B15", "thermal melting temperature": 54.9}
{"sequence": "B16", "thermal melting temperature": 57}
{"sequence": "B17", "thermal melting temperature": 45.8}
{"sequence": "B18", "thermal melting temperature": 57.4}
{"sequence": "B19", "thermal melting temperature": 61.3}
{"sequence": "B20", "thermal melting temperature": 59.4}
{"sequence": "B21", "thermal melting temperature": 50.4}
{"sequence": "B22", "thermal melting temperature": 61.3}
{"sequence": "B23", "thermal melting temperature": 61.9}
{"sequence": "B24", "thermal melting temperature": 62.2}
{"sequence": "B25", "thermal melting temperature": 58.3}
{"sequence": "B26", "thermal melting temperature": 40.7}
{"sequence": "B27", "thermal melting temperature": 62.2}
{"sequence": "B28", "thermal melting temperature": 50.3}
{"sequence": "B29", "thermal melting temperature": 62.5}
{"sequence": "B30", "thermal melting temperature": 59.5}
{"sequence": "B31", "thermal melting temperature": 60.4}
{"sequence": "B32", "thermal melting temperature": 41.1}
{"sequence": "B33", "thermal melting temperature": 53}
{"sequence": "B34", "thermal melting temperature": 57.5}
{"sequence": "B35", "thermal melting temperature": 41.8}
{"sequence": "B36", "thermal melting temperature": 61.7}
{"sequence": "B37", "thermal melting temperature": 60.4}
{"sequence": "B38", "thermal melting temperature": 41.7}
{"sequence": "B39", "thermal melting temperature": 55.3}
{"sequence": "B40", "thermal melting temperature": 58.7}
{"sequence": "B41", "thermal melting temperature": 55.7}
{"sequence": "B42", "thermal melting temperature": 64.7}
{"sequence": "B43", "thermal melting temperature": 61.6}
{"sequence": "B44", "thermal melting temperature": 56}
{"sequence": "B45", "thermal melting temperature": 61.3}
{"sequence": "B46", "thermal melting temperature": 63.7}
{"sequence": "B47", "thermal melting temperature": 48.1}
{"sequence": "B48", "thermal melting temperature": 49.1}
{"sequence": "B49", "thermal melting temperature": 55.3}
{"sequence": "B50", "thermal melting temperature": 41}
{"sequence": "B51", "thermal melting temperature": 58.4}
{"sequence": "B52", "thermal melting temperature": 64}
{"sequence": "B53", "thermal melting temperature": 43.4}
{"sequence": "B54", "thermal melting temperature": 59.6}
{"sequence": "B55", "thermal melting temperature": 62.7}
{"sequence": "B56", "thermal melting temperature": 51.2}
